High-throughput results (PubChem)
Beta2AR agonist: beta2AR agonists driving receptor internalization, primary screen, cell-based, FAP fluorogen, flow cytometry; Am2.2-beta2AR cells; response, % (test concentration not listed); 340,000 compounds, 0.43% hits;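 active means response above a set limit, near 3 SD of response in nonfluorescent compounds, cut at about 42% in these data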
Target sequence (P07550 whole entry, looked up): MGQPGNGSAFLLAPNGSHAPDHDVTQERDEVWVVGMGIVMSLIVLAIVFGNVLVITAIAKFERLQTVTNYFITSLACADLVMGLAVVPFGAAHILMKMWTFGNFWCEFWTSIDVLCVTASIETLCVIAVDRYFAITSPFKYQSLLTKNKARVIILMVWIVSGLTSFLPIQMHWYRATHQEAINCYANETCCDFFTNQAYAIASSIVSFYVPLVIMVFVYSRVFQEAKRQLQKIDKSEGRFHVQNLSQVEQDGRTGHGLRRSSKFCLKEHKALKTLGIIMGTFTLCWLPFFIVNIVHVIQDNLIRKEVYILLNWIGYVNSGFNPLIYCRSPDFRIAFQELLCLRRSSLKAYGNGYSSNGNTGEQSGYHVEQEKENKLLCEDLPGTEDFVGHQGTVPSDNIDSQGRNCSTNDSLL
Exocytosis inh: LAMP-1 surface exposure blockers, TALL-104 cells – cell-based, flow cytometry, MLPCN library, primary screen; 360,000 compounds, 0.66% hits; inhibition, % at 10 µM; TALL-104 LAMP-1 surface exposure; cells stimulated with thapsigargin and PMA; AID 651702, 2012;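 active means inhibition above about 55%, limit read from the data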
NadD inh: inhibitors of S. aureus NadD, primary screen, biochemical, colorimetric, uHTS; Nicotinate-nucleotide adenylyltransferase NadD (Staphylococcus aureus N315); purified NadD enzyme, colorimetric absorbance read-out; inhibition, % at 20 µM; 360,000 compounds, 0.78% hits; AID 602399, 2012; in the data active means inhibition above about 26%
PP1 inh: PP1-alpha phosphatase inhibitors, primary screen, counter-screen for PP5 inhibitor project, biochemical, fluorescence, OMFP substrate, single point; Serine/threonine-protein phosphatase PP1-alpha catalytic subunit (Homo sapiens), P62136; purified PP1alpha; AID 2235, 2010; 320,000 compounds, 0.9% hits; inhibition, % at 6.7 µM;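 active means inhibition above the mean inhibition of all tested compounds plus 3 SD, computed separately for each screening campaign, cut at about 15% in these data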
GRK2 inh: compounds blocking aptamer binding on GRK2 – biochemical, human GRK2, bead flow cytometry, HTS, primary screen; Beta-adrenergic receptor kinase 1 (Homo sapiens), P25098; FAM-aptamer displacement from GRK2; inhibition of aptamer binding, % at 10 µM; 330,000 compounds, 0.59% hits; AID 488847, 2010;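 active means inhibition of aptamer binding above 40%, roughly 3 SD of noise, on plates passing a quality check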;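 further: median bead fluorescence of bound FAM aptamer so fluorescent compounds give negative values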
Hits are given with their value; . = inactive; / = no result shown. Only some compounds are listed: those with a hit (about 2.9% of all), similar ones and a draw of the others.

SMILES | Beta2AR agonist | Exocytosis inh | NadD inh | PP1 inh | GRK2 inh
CCOc1cccc(C(=O)Nc2ccc(N3CCCC3)cc2)c1 | . | . | . | 16.2 | /
Cc1ccc(NC(=S)NNc2ccc([N+](=O)[O-])cc2S(=O)(=O)Nc2ccccc2C(=O)O)cc1C | . | . | . | 17 | .
NS(=O)(=O)c1ccc(N=Nc2c(-c3ccccc3)[nH]n(-c3nc(-c4ccccc4)cs3)c2=O)cc1 | . | . | 37 | . | .
Cc1cc(CNC[C@H]2O[C@@H](n3ccc(=O)[nH]c3=O)[C@H](O)[C@@H]2O)no1 | / | . | . | / | /
Cc1nc(C)c(NC(=O)N2CCc3ccccc32)cc1NC(=O)N1CCc2ccccc21 | . | . | . | . | .
CC(C)CN=c1cc(-c2ccccc2)oc2ccc(Cl)cc12 | . | . | . | 17 | .
COC(=O)c1ccc(-c2sc3nc(N4CCOCC4)c4c(c3c2N)CCCC4)o1 | / | / | / | . | .
C/C(=N/Nc1ccnc2cc(Cl)ccc12)c1ccc(O)cc1 | . | . | . | . | .
O=C(NCC1CCCO1)C1CCCN1C(=O)NC1CCCCC1 (configuration not stated) | . | . | . | . | .
O=C(c1ccc(Br)o1)N1CCN(c2ncccn2)CC1 | . | . | . | . | .
CCOc1c(Br)cc(CNc2ccc3c(c2)OCCO3)cc1OC | . | . | . | . | .
O=C(Nc1cccc(S(=O)(=O)N2CCOCC2)c1)c1cc2c(s1)CCC2 | . | . | . | . | .
Cc1ccc2c(c1)c1ccc3c(c1n2C)C(=O)C=CC3=O | 93 | . | 48 | / | /
COc1ccc(-[n+]2c(C)cc(/C=C3\Sc4ccccc4N3C)cc2C)cc1 | / | 61 | . | . | 79
Cc1ccc(-c2nnc(SCC(=O)N/N=C/c3ccccc3C(=O)O)n2-c2ccccc2)cc1 | / | / | / | . | .
CCOc1ccc(C2C(C(=O)c3ccc(C)o3)=C(O)C(=O)N2c2nc(C)c(C(=O)OC)s2)cc1 (configuration not stated) | . | . | . | 17 | .
COC(=O)[C@]1(C)CCC[C@@]2(C)C3CC[C@@]4(C)C[C@]3(CCC21)CC(=O)N4 (some centres not stated) | . | . | . | . | .
O=C(/C=C/c1ccc(OC(F)F)cc1)OCC(=O)N1CCc2ccccc21 | . | . | . | . | .
C#CCOCCOCCOCCNc1nc(N2CCN(C(=O)[C@H](Cc3cc4ccccc4[nH]3)n3cc([C@@H](N)C(C)CC)nn3)CC2)nc(N2CCN(C(=O)[C@H](CCCCN)n3cc([C@@H](N)CC(C)C)nn3)CC2)n1 (some centres not stated) | / | / | / | 16 | .
COCC(C)N=C1NN=C(c2c[nH]c3ccccc23)CS1 (configuration not stated) | . | . | . | . | .
COc1cc(-c2nc(-c3ccc4c(c3)-c3ccccc3S4(=O)=O)c(-c3ccccc3)[nH]2)cc(OC)c1O | . | . | 35 | . | .
CCc1ccc(S(=O)(=O)NC(=S)NC2CCCCC2)cc1 | . | . | . | . | .
CC(Sc1cnc2ccccc2n1)C(=O)O (configuration not stated) | . | . | . | 17.8 | .
CN(C)S(=O)(=O)c1ccc(-c2csc(N/N=C/c3ccco3)n2)cc1 | . | 102 | . | . | .
COc1cc(/C=C2/C(=N)N3C=CSC3=NC2=O)ccc1OCCCOc1cc(C)ccc1C | 63 | . | . | . | .
SMILES | Beta2AR agonist | Exocytosis inh | NadD inh | PP1 inh | GRK2 inh
COc1ccc(-n2c(SCC(=O)C(C)(C)C)nc3c(sc(=S)n3-c3ccccc3)c2=O)c(OC)c1 | . | . | . | 16 | .
C=CCn1c(CSc2ccccc2[N+](=O)[O-])n[nH]c1=S | . | . | . | . | .
CC1(C)CC(=O)C=C(c2ccc(-c3ccc4[nH]ccc4c3)cc2)C1=O | / | 70 | . | / | /
CCOc1ccc(N2C(=O)c3cccnc3C2Nc2ccc(Cl)cc2)cc1 (configuration not stated) | . | . | . | . | .
Clc1ncc(CN2CCN(Cc3ccccc3)CC2)s1 | . | . | . | . | .
Cc1ccc(C)c2c1c1ccccc1n2C | . | . | . | . | .
Cc1ccc2cc(CN(CC3CCCO3)C(=S)NCc3ccco3)c(=O)[nH]c2c1C (configuration not stated) | . | . | . | . | .
Cc1cccc(C)c1NC(=O)CS(=O)CC(=O)NCC1OCCc2ccccc21 (configuration not stated) | . | . | . | . | .
COc1cc(C(=O)NS(=O)(=O)c2ccccc2C)ccc1Cc1cn(C)c2ccc(NC(=O)OC3CCCC3)cc12 | / | / | / | 24 | .
CCCN1CCC(=O)N(CCOc2ccccc2)CC1 | . | . | . | . | .
O=C(Nc1ccc(Nc2ccccc2)cc1)c1ccc(Cl)c([N+](=O)[O-])c1 | . | 99 | . | . | .
CC(C)OC(=O)CN1C(=O)S/C(=C/c2ccc(N3CCCCC3)o2)C1=O | . | 63.3 | . | . | .
Cc1cc(Br)cc(C=Nc2ccc(N3CCOCC3)cc2)c1O | . | 74 | . | . | .
COC(=O)c1nn(-c2ccccc2)c(Sc2ccc(OC)cc2)c1/C=N/O | . | . | . | . | .
Cc1ccc(C(=O)O)cc1-c1ccc(/C=C2\SC(=O)N(CC(=O)Nc3ccccc3)C2=O)o1 | . | . | 33.8 | . | .
Cc1cc(=S)cc(C)n1CCO | . | . | . | . | .
Cn1nc(C(F)(F)F)c(/C=N/OC(=O)c2ccccc2)c1Cl | . | 57.0 | . | . | .
COCCN(C(=O)C1CC(=O)N(Cc2ccccc2)C1)c1nc(-c2ccc([N+](=O)[O-])cc2)cs1 (configuration not stated) | . | . | . | 17 | .
COc1ccccc1C(=O)NC(=S)Nc1ccc(NC(=O)c2ccco2)cc1 | . | 68.0 | . | . | .
N#Cc1c(N2CCN(C(=O)c3ccccc3)CC2)nc(-c2ccccc2)c2c1CCCC2 | . | . | . | 16 | .
O=C(O)CCCN1C(=O)/C(=C/C=C/c2ccco2)SC1=S | . | . | . | 24 | 100
COc1ccc(NC(=O)C2c3ccccc3OCC(=O)N2C2CC2)cc1 (configuration not stated) | / | . | . | / | /
CC(=O)N1CCN(Cc2nc3cc(NC(=O)c4ccccc4C)ccc3n2C)CC1 | . | . | . | . | .
Cc1cccc(C)c1NC(=O)CNC(=O)c1cn(-c2ccccc2)nc1-c1ccccc1 | . | . | . | . | .
Cc1nc(SCCc2nc3ccccc3[nH]2)c2oc3ccccc3c2n1 | . | . | . | / | .
Oc1c(C(c2ccccc2)N2CCCCC2)ccc2ccccc12 (configuration not stated) | / | . | . | / | /
CN(C)S(=O)(=O)c1ccc(-c2csc(N/N=C/c3ccc(O)cc3)n2)cc1 | 47 | 101 | 38 | . | .
